From PubChem BioAssay come the findings set out here.

The experiment has as its system Inhibin beta A chain (activin A). As to the kind of experiment: INHBA (activin A) binders on microarrays, primary screen, biochemical, small-molecule microarray, 635 nm fluorescence scan (AID 1107).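 Note: mouse activin A protein probed at 4.33 µg/mL on printed slides; score merges bound-protein fluorescence near 667 nm with spot signal-to-noise.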 Particulars: small-molecule microarray binding, higher = more signal.
Molecule `COC(=O)[C@@]1(Cc2ccccc2)[C@H]2c3cc(C(=O)N4CCCC4)n(Cc4ccccc4)c3C[C@H]2CN1C(=O)c1ccccc1` showed a composite z-score of 0.675. The same measure for `CC(C)C[C@@H]1NC(=O)[C@@]23C(=O)N[C@@H](Cc4ccccc4)C2[C@H](C)[C@@]2(C)O[C@H]2C3/C=C/C/C=C\CNC(=O)[C@@H]2CCCN2C1=O` (stereo not given in full): 1.42.

`COC(=O)[C@@]1(Cc2ccc(OC)cc2)[C@H]2c3cc(C(=O)N4CCCC4)n(CCF)c3C[C@H]2CN1C(=O)c1ccccc1` showed a composite z-score of 0.823. Next, `C=C(/C(=C/C[C@@H](OC(=O)c1ccncc1)c1cccc(OCCO)c1)c1cc(C(=O)OC)ccc1OC)C(C)C`: 0.635; `O=C(CS)NCCCCCNC(=O)[C@@H]1C[C@@H]2C(=O)N3CCC[C@H]3C(=O)N2[C@@H]1c1ccc(O)cc1`: 0.0603.

`COc1cccc(C)c1NC(=O)O[C@H]1[C@H](OC(=O)Nc2ccccc2)[C@H](OC(=O)Nc2ccccc2)[C@@H](OC)O[C@@H]1CO` yielded a composite z-score of 0.179.

In turn, `COc1ccc(C#Cc2ccc3c(c2)[C@]2(C(=O)N3)[C@H](C(=O)O)[C@H]3C(=O)O[C@H](c4ccccc4)[C@H](c4ccccc4)N3[C@@H]2c2ccc(OCCO)cc2)cc1` showed a composite z-score of -0.159. Next, `COc1cc2c(cc1OC)CN(C(=O)[C@@H]1[C@H]3C(=O)O[C@H](c4ccccc4)[C@H](c4ccccc4)N3[C@H](c3ccc(O)cc3)[C@@]13C(=O)Nc1ccc(C#CCNC(N)=O)cc13)CC2`: 0.849. The same measure for `COc1ccc([Si](C)(C)[C@@H]2[C@@H](CCO)O[C@]3(C(=O)N(Cc4cccc(N5C(=O)COc6ccccc65)c4)c4ccccc43)[C@H]2C)cc1`: -0.496. The same measure for `Cc1ccc(-c2cccc(=O)o2)cc1`: 1.35; for `COC(=O)c1ccc(OC)c(/C=C\CC(CCc2ccccc2)OC(C)=O)c1` (stereo not given): 1.53; for `C=C(C(=O)CC[C@H](OC(=O)c1cccnc1)c1ccc(OCCO)cc1)C(C)C`: 0.958.

`CCCC=C(CCC)[C@@H](NS(=O)(=O)c1cccc2cccnc12)c1ccc(C(=O)OC)cc1` displayed a composite z-score of 0.948. Next, `CC(C)CCC[C@@H](C)[C@H]1CC[C@@]2(C)C3=C(CC[C@]12C)[C@@]1(C)CC[C@H](OC(=O)c2ccc(N)cc2)C(C)(C)C1CC3` (stereo not given in full): -0.023; `C[C@H]1ON(c2ccccc2)[C@@H](c2ccccc2)[C@@H]1C(=O)N1C(=O)OC[C@@H]1c1ccccc1`: 0.631; `Cc1ccc(S[C@]2(C(=O)O)CC(=O)N(Cc3ccccc3C(F)(F)F)[C@@H]2c2ccc(CO)cc2)cc1`: 1.

As to `C=CCN1C(=O)[C@@]2(O[C@@H](CCO)[C@H]([Si](C)(C)c3ccc(OC)cc3)[C@H]2C)c2cc(NC(=O)[C@H](C)O)ccc21`, the composite z-score was -0.156. Next, `CN1C(=O)C2C=CC(C(O)COCc3ccccc3)N(Nc3ccccc3)C2C1=O` (stereo not given): 1.18.

`C=CCC(OC(C)=O)[C@@H]1[C@@H](N(Cc2cc3ccccc3o2)C(=O)Cc2ccc(OC)cc2)c2cc(OCCCO)ccc2N1C(=O)c1ccc(-c2ccccc2)cc1` (stereo not given in full) registered a composite z-score of 1.34. The same measure for `CC1CC/C=C\[C@H]2OC34C=CCN(c5ccc(Cl)cc5)C(=O)[C@H]3N(C(CO)C(C)C)C(=O)[C@]4(C)C2C(=O)O1` (stereo not given in full): 0.813; for `COCCOC(=O)N1C(=O)[C@@]2(c3cc(C#CC4(O)CCCCCC4)ccc31)[C@H](C(=O)N1CCc3cc(OC)c(OC)cc3C1)[C@H]1C(=O)O[C@H](c3ccccc3)[C@H](c3ccccc3)N1[C@@H]2c1ccccc1OCCO`: 0.701. Consider `CC(C)C(CO)N1C(=O)[C@@H]2[C@H]3C(=O)OCC=C[C@H]3OC23C=CCN(Cn2nnc4ccccc42)C(=O)[C@@H]13` (stereo not given in full), for which the composite z-score is -1.33. Turning to `O=C1C2C=CC(C(O)c3ccc(Br)cc3)N(Nc3ccccc3)C2C(=O)N1c1ccccc1` (stereo not given), the composite z-score worked out at 1.23. The same measure for `CN(C)CCCCNC(=O)[C@H]1C[C@H]2C(=O)N[C@@H](CCCC[N+](C)(C)C)C(=O)N2[C@H]1c1cccc(OCCO)c1`: 0.877.

`O=C1C2C=CC(C(O)c3ccccn3)N(Nc3ccccc3)C2C(=O)N1c1ccccc1` (stereo not given): the composite z-score was 0.826.

Consider `COC(=O)[C@@]1(Cc2ccc(OC)cc2)[C@H]2c3cc(C(=O)N(C)C)n(CCF)c3C[C@H]2CN1C(=O)c1ccccc1`, for which the composite z-score amounted to 0.854. The same measure for `COC(=O)[C@@]1(Cc2ccccc2N=[N+]=[N-])N=C(c2ccc(OCCCO)cc2)O[C@H]1c1ccccc1`: 0.575; for `C=CCC(OC(C)=O)[C@@H]1[C@@H](N(Cc2cccc3ccccc23)C(=O)c2ccc(C)cc2)c2cc(OCCCO)ccc2N1C(=O)c1ccc2ccccc2c1` (stereo not given in full): 1.08. Next, `O=C(NCc1ccccc1)[C@]1(Cc2ccccc2)N=C(c2ccc(OCCCO)cc2)O[C@@H]1c1ccccc1`: 0.672; `O=C1O[C@@H](c2ccccc2)[C@@H](c2ccccc2)N2[C@@H](c3ccc(O)cc3)[C@]3(C(=O)Nc4ccc(C#CC5(O)CCCCCC5)cc43)[C@@H](C(=O)N3CCN(c4ncccn4)CC3)[C@H]12`: -0.293. The same measure for `COCC(=C=CC[C@@H](O)c1ccccc1OCCO)C[C@@H](O)c1ccccn1`: 0.639; for `C#CCNS(=O)(=O)N(C)C`: -0.128; for `C=CCC(OC(C)=O)[C@@H]1[C@@H](N(Cc2ccc(-c3cccc(C(F)(F)F)c3)o2)C(=O)c2cccc3ccccc23)c2cc(OCCCO)ccc2N1C(=O)c1ccc(-c2ccccc2)cc1` (stereo not given in full): 1.09. For `COCCOC(=O)N1C(=O)[C@@]2(c3cc(C#CCC(C(=O)OC)C(=O)OC)ccc31)[C@H](c1ccc(OCCO)cc1)N1[C@H](c3ccccc3)[C@H](c3ccccc3)OC(=O)[C@H]1[C@@H]2C(N)=O`, the composite z-score is 0.324.

As to `CCCC[C@H]1OB(O)C[C@H]2C1=C(COc1ccccc1)Cn1c(=O)n(-c3ccccc3)c(=O)n12`, the composite z-score was 0.54.
